From PubChem BioAssay (NCATS) come the findings set out here.

Assay [1] addresses Cytochrome P450 1A2 (Homo sapiens) (UniProt P05177). Description: p450-cyp1a2 (AID 410; calls by dose curve; note: potency is the fitted concentration of half-maximal effect). The gist of the method: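 Luminescent readout of luciferin formed from Luciferin-ME by human CYP1A2; data normalized against complete inhibition by 57 uM furafylline. Enzyme 20nM, substrate 100uM at Km, 100mM KPO4 buffer, 60 min reaction at room temperature.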
The target of assay [2] is Mitogen-activated protein kinase 10 (Mus musculus) (UniProt Q61831). Put plainly: JNK3 AlphaScreen Assay (AID 530; active = well fitted curve in either direction with a large enough effect, not every such curve was filed as active;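 note: kinase came from lysate of stimulated human HepG2 cells; signal reports phosphorylation of biotinylated GST-cJun 1-79 at Ser73 with 10 µM ATP; series mostly up to about 57 µM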). Summed up: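 Pre-activated (IL-1β/TNFα) JNK3 in HepG2 lysates phosphorylates biotin-GST-cJun(1-79), 10 uM ATP; anti-phospho-cJun(Ser73) AlphaScreen read at room temperature, pH 7.6 Tris buffer. Compounds pre-incubated 15 min as titrations.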
Assay [3] addresses 3',5'-cyclic-AMP phosphodiesterase 4B (Homo sapiens) (UniProt Q07343). Description: qHTS Assay for Inhibitors of PDE-IV (AID 607; active = well fitted activation curve with a large enough effect in the main read-out, with a control signal flat, not every such curve was filed as active). Summed up:
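ACTOne HEK293 cells carry a modified cAMP-gated CNG channel and express endogenous PDE4; plated 1000 cells/well, compounds up to 22.9 uM final. Membrane-potential dye fluorescence (ex 535/em 590) was read; parental cells received 10 uM forskolin + 100 uM RO 20-1724.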

Assay [4] deals with Cytochrome P450 2C9 (Homo sapiens) (UniProt P11712). Put plainly: qHTS Assay for Inhibitors and Substrates of Cytochrome P450 2C9 (AID 883). Note: nearly all actives have a fitted effect of over 60% in size. Note: potency is the fitted concentration of half-maximal effect. Summed up: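 Signal: luciferase luminescence reporting luciferin produced by CYP2C9. Conditions: 10nM enzyme, Luciferin-H 100uM at KM, 25mM KPO4, 37C, 60 min NADPH-driven reaction. Reference: 57uM sulphaphenazole as 100% inhibition.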
Assay [5] deals with Cytochrome P450 3A4 (Homo sapiens) (UniProt P08684). Description: qHTS Assay for Inhibitors and Substrates of Cytochrome P450 3A4 (AID 884). Note: potency is the fitted concentration of half-maximal effect; nearly all actives have a fitted effect of over 50% in size. Summed up: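 20 nM human CYP3A4 with 25 uM Luciferin-PPXE (at KM) in 200 mM KPO4, preincubated 10 min with compound; NADPH regeneration started a 60 min RT reaction. Luciferin detected by luminescence, normalized to 57 uM ketoconazole as full inhibition.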

For assay [6] the target is unchanged. Description: qHTS Assay for Activators of Cytochrome P450 3A4 (AID 885). Note: nearly all actives have a fitted effect of over 65% in size. Summed up:
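20nM CYP3A4 + 25uM Luciferin-PPXE (=KM), 200mM KPO4; cpd 10 min RT; NADPH regen, 60 min RT; stop w/ detection buffer, 20 min; luminescence. Normalized to 57 uM ketoconazole.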

Assay [7] has as its target Cytochrome P450 2D6 (Homo sapiens) (UniProt P10635). Description: qHTS Assay for Inhibitors and Substrates of Cytochrome P450 2D6 (AID 891). Note: potency is the fitted concentration of half-maximal effect; nearly all actives have a fitted effect of over 60% in size. The gist of the method:
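Human CYP2D6 (5 nM) with 30 uM Luciferin-ME EGE (at Km) in 100 mM KPO4, compound preincubated 10 min, then NADPH regeneration system for 60 min at room temperature. Luciferin read by luminescence; normalized to 1.43 uM quinidine.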

Assay [8] concerns the target Cytochrome P450 2C19 (Homo sapiens) (UniProt P33261). Put plainly: qHTS Assay for Inhibitors and Substrates of Cytochrome P450 2C19 (AID 899). Note: potency is the fitted concentration of half-maximal effect; nearly all actives have a fitted effect of over 60% in size. Summed up: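 Signal comes from luciferase acting on luciferin released by CYP2C19-mediated hydroxylation of Luciferin-H EGE, 10uM (KM). Assay mix: 5nM enzyme, 50mM KPO4; 60 min at 37C with NADPH regeneration. Data normalized against 57uM ketoconazole.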

A number with no mark means an inactive call. Inconclusive results are not listed. Activity calls are given as the source filed them. Unless noted, calls come from the whole dose curve; as a rule, active = well fitted curve in the direction sought with a large enough effect; inconclusive = small, poorly fitted or top-dose-only effect, or another doubt; inactive = no such curve, though single readings can be large; an effect the other way counts as inactive or inconclusive.

Sequence of 3',5'-cyclic-AMP phosphodiesterase 4B (Homo sapiens) (Q07343 whole entry, looked up): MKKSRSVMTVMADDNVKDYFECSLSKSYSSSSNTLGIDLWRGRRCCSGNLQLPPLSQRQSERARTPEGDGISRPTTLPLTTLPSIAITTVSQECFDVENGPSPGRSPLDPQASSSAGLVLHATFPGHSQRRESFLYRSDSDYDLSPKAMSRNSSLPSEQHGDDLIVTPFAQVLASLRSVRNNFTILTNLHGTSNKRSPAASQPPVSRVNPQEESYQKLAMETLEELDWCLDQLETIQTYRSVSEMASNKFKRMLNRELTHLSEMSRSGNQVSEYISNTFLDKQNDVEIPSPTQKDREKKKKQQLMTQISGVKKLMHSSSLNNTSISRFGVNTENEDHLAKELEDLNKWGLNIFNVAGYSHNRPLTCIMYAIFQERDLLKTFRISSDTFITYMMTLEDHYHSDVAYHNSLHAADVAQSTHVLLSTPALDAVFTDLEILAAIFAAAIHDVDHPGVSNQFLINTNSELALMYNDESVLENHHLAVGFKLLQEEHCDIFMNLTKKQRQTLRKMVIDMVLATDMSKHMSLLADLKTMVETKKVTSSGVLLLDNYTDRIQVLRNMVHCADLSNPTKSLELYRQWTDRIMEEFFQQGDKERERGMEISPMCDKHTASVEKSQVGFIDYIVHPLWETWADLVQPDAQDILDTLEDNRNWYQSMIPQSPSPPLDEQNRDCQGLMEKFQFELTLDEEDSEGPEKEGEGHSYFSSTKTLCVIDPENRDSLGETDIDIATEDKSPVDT
Sequence of Cytochrome P450 1A2 (Homo sapiens) (P05177 whole entry, looked up): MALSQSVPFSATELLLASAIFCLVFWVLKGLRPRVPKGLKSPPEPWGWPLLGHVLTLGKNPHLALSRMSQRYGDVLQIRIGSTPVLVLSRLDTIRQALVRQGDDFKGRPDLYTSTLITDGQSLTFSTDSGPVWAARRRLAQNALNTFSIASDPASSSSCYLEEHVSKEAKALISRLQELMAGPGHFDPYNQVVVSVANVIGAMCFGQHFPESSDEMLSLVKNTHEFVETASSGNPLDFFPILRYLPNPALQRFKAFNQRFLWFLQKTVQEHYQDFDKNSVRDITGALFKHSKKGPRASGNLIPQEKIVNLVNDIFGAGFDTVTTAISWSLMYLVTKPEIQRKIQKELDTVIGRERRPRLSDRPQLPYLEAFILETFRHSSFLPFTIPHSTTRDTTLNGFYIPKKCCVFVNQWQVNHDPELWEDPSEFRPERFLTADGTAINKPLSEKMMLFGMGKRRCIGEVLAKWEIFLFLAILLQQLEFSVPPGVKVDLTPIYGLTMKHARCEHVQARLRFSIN
Sequence of Cytochrome P450 2C9 (Homo sapiens) (P11712 whole entry, looked up): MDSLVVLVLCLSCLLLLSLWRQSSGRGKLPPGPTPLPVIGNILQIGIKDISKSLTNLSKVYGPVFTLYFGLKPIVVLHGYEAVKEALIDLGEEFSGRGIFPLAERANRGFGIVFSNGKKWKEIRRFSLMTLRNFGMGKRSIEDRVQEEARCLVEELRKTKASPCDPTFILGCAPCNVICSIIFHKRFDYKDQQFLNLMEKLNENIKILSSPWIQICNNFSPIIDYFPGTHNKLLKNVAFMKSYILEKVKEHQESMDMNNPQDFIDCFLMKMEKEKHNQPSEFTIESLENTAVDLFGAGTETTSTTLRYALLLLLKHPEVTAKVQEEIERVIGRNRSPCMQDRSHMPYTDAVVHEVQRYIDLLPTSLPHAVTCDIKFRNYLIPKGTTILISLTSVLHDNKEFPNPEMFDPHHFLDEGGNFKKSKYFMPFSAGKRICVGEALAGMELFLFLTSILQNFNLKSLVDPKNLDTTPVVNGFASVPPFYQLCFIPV
Sequence of Cytochrome P450 3A4 (Homo sapiens) (P08684 whole entry, looked up): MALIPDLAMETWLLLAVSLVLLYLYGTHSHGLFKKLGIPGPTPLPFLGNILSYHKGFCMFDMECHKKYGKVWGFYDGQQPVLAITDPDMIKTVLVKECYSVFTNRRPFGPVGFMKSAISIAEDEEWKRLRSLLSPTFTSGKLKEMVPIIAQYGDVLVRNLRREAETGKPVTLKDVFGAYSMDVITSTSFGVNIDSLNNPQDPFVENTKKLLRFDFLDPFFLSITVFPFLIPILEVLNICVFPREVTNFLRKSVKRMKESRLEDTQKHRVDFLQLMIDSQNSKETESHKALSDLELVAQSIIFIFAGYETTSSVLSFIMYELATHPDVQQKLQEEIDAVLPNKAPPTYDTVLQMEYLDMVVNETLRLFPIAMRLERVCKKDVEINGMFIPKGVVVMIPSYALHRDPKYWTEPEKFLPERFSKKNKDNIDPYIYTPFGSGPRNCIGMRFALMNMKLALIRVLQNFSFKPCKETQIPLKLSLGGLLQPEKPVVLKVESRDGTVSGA
Sequence of Cytochrome P450 2C19 (Homo sapiens) (P33261 whole entry, looked up): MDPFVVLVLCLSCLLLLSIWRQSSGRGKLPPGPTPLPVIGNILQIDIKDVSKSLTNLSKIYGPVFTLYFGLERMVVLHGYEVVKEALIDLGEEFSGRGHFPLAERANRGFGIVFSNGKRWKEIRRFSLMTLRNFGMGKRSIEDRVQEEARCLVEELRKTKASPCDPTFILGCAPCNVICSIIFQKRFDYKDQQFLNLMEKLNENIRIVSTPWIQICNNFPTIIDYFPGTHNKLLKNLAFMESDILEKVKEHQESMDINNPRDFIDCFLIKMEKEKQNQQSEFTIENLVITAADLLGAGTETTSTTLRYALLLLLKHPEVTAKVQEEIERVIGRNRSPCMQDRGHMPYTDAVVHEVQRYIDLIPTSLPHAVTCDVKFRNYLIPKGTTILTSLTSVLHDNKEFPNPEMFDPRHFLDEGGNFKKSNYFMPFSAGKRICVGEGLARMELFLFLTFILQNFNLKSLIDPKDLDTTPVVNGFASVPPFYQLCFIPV
Sequence of Cytochrome P450 2D6 (Homo sapiens) (P10635 whole entry, looked up): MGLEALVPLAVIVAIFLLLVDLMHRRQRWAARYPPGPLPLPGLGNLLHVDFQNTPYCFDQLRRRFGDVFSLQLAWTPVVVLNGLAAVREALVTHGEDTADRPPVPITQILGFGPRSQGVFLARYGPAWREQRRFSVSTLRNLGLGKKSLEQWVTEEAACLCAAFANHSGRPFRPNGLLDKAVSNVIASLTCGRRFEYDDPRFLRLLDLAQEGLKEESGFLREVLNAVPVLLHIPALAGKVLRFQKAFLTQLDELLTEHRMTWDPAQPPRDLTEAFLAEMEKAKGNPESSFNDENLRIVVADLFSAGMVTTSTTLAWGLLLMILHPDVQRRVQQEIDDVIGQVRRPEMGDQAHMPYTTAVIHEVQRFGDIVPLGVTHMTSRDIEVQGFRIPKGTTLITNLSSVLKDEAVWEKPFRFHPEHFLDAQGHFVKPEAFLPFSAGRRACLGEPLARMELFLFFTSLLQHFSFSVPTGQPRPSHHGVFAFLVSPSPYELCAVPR

With `COC(=O)[C@@]1(Cc2ccc(F)cc2)[C@H]2c3cc(C(=O)N4CCCC4)n(CCF)c3C[C@H]2CN1C(=O)c1ccccc1`, the Potency in assay [1] was 15.8 µM (active). The Potency result in assay [2] and in assay [3] was “inactive” each time.

On to `C[C@@H](C(=O)Nc1ccc2ccccc2c1)[C@@H]1C[C@@]1(C)[C@@H](NS(=O)(=O)c1ccc(-c2ccccc2)cc1)c1ccccc1`, for which the Potency in assay [1] is 12.6 µM (active). The Potency result in assay [2] and in assay [3] was “inactive” each time.

In the case of `COC(=O)[C@@H]1C[C@H]1[C@@H](NC(=O)c1ccccc1)c1ccccc1`, in assay [1], the Potency was 5.01 µM (active). Further, the Potency entry in assay [2] and in assay [3] was “inactive” in each case.

Consider `CC(=O)N1CC2(CC2)CC1c1ccccc1` (configuration not stated), for which the Potency result in assay [1], in assay [2] and in assay [3] was “inactive” in each case.

On to `CCc1c2c(nc3cccc(OC)c13)OC(CC)C2` (configuration not stated), for which the Potency in assay [1] is 2 µM (active). The Potency result in assay [2] and in assay [3] was “inactive” each time.

For `C[C@@H](C(=O)Nc1ccc2ccccc2c1)[C@H]1C[C@]1(C)[C@H](NP(=O)(c1ccccc1)c1ccccc1)c1ccccc1`, the Potency was 10 µM (active) in assay [1], 3.16 µM (active) in assay [4], 2 µM (active) in assay [5] and 0.794 µM (active) in assay [7]. Moreover, the Potency result in assay [2], in assay [3] and in assay [6] was “inactive” in each case.

As for `C[C@@H](C(=O)Cc1ccc2ccccc2c1)[C@@H]1C[C@@]1(C)[C@@H](NP(=O)(c1ccccc1)c1ccccc1)c1ccccc1`, the values for the Potency in assay [1] and in assay [4] were 10 µM (active) and 3.16 µM (active), respectively. The Potency result in assay [2], in assay [3] and in assay [6] was “inactive” throughout.

For `CCCc1cc2c(n1Cc1cc(F)cc(F)c1)C(C)C1CN(C(=O)c3ccccc3)C(C)(C(=O)OC)C21` (configuration not stated), the Potency result in assay [1], in assay [2], in assay [3] and in assay [6] was “inactive” throughout. In addition, the Potency in assay [4] was 6.31 µM (active); in assay [5], 3.16 µM (active).

For the compound `COC(=O)[C@@]1(Cc2ccc(F)cc2)[C@H]2c3cc(C(=O)N4CCCC4)n(Cc4ccc(OC(F)(F)F)cc4)c3C[C@H]2CN1C(=O)c1ccccc1`, the Potency result in assay [1], in assay [2], in assay [3] and in assay [6] was “inactive” throughout. Further, the results for the Potency in assay [4] and in assay [5] were 6.31 µM (active) and 2.51 µM (active), respectively.

Consider `Cc1cc(C(=O)N[C@@H](c2ccccc2)[C@]2(C)C[C@H]2[C@@H](C)C(=O)Nc2ccc3ccccc3c2)n(C)n1`, for which the Potency is 12.6 µM (active) in assay [1], 3.98 µM (active) in assay [4] and 0.794 µM (active) in assay [5]. The Potency result in assay [2], in assay [3] and in assay [6] was “inactive” in each case.

As to `CCCC1(C(=O)OC)C=C2C(=C(c3ccccc3)C(=O)C2C)CN1` (configuration not stated), the Potency in assay [1] was 15.8 µM (active); in assay [4], 5.01 µM (active). In addition, the Potency result in assay [2], in assay [3] and in assay [6] was “inactive” in each case.

Regarding `C[C@@H](C(=O)NCc1cccc2ccccc12)[C@H]1C[C@]1(C)[C@H](NC(=O)OCc1ccccc1)c1ccccc1`, the Potency in assay [1] was 25.1 µM (active); in assay [4] it was 3.16 µM (active); in assay [5], 0.398 µM (active); in assay [8] it was 2.51 µM (active). The Potency entry in assay [2], in assay [3] and in assay [6] was “inactive” throughout.

As for `COC(=O)[C@@]1(Cc2ccc(OC)cc2)[C@H]2c3cc(C(=O)N4CCCC4)n(Cc4cc(F)cc5c4OCOC5)c3C[C@H]2CN1C(=O)c1ccccc1`, the Potency entry in assay [1], in assay [2], in assay [3] and in assay [6] was “inactive” in each case. Moreover, the figures for the Potency in assay [4], in assay [5] and in assay [8] were 6.31 µM (active), 2.51 µM (active) and 7.94 µM (active), respectively.

Take `COC(=O)[C@@]1(Cc2ccc(F)cc2)[C@H]2c3cc(C(=O)N4CCCC4)n(CCc4c[nH]c5ccccc45)c3C[C@H]2CN1C(=O)c1ccccc1`: the Potency entry in assay [1], in assay [2], in assay [3] and in assay [6] was “inactive” throughout. For the same compound, the Potency in assay [4] was 2.51 µM (active).

On to `COC(=O)[C@@]1(Cc2ccc(OC)cc2)[C@H]2c3cc(C(=O)N4CCCC4)n(CCc4c[nH]c5ccc(O)cc45)c3C[C@H]2CN1C(=O)c1ccccc1`, for which the Potency result in assay [1], in assay [2], in assay [3] and in assay [6] was “inactive” each time. In addition, the figures for the Potency in assay [4] and in assay [5] were 3.16 µM (active) and 1.58 µM (active), respectively.

With `C[C@@H](C(=O)Nc1ccc2ccccc2c1)[C@@H]1C[C@@]1(C)[C@@H](NS(=O)(=O)c1ccc2ccccc2c1)c1ccccc1`, the Potency in assay [1] was 10 µM (active). Besides, the Potency result in assay [2], in assay [3], in assay [4] and in assay [6] was “inactive” each time.

As to `C[C@@H](C(=O)Nc1ccc2ccccc2c1)[C@H]1C[C@]1(C)[C@H](NC(=O)OCc1ccccc1)c1ccccc1`, the figures for the Potency in assay [1], in assay [4] and in assay [5] were 3.98 µM (active), 1.58 µM (active) and 2.51 µM (active), respectively. Also, the Potency result in assay [2], in assay [3] and in assay [6] was “inactive” in each case.

`COC(=O)[C@@]1(Cc2ccc(OC)cc2)[C@H]2c3cc(C(=O)N4CCCC4)n(CCc4c[nH]c5cc(F)ccc45)c3C[C@H]2CN1C(=O)c1ccccc1`: the Potency is 39.8 µM (active) in assay [1], 3.16 µM (active) in assay [4] and 1.26 µM (active) in assay [5]. The Potency result in assay [2], in assay [3] and in assay [6] was “inactive” throughout.
